Laboratory results taken from PubChem BioAssay (EPA / NIEHS).
Active and inactive are the calls of the source. Rule for the calls: active = hit-call score of the fitted dose curve at least 0.9, where 1 is the maximum; inactive = score below 0.9.

How the values were obtained:
[1] = APR_HepG2_CellLoss_72hr: Apredica 72-hour HepG2 Assay for Cell Loss (AID 2282915); settings: high-content imaging
Summary of the method: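 HepG2 cells were exposed for 72 hr to compounds at 0.39–200 uM (ten concentrations, duplicate) in 0.5% v/v final DMSO. Nuclei were stained with Hoechst 33342 after 3.7% formaldehyde fixation, imaged at 20x, and counted; fits bidirectional versus DMSO.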

[2] = APR_HepG2_P-H2AX_72hr: Apredica 72-hour HepG2 Assay for H2AX Phosphorylation (AID 2282916); settings: imaging, actives raise or lower the signal;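 note: phospho-histone H2A.x immunostain intensity per cell marking DNA damage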
Summary of the method: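 HepG2 human liver cells were exposed for 72 hr to compounds at 0.39–200 uM (10 concentrations, duplicate per plate) in 0.5% v/v DMSO. Fixed, permeabilized cells were immunolabeled for phospho-histone H2A.x with Hoechst 33342 and imaged by HCS fluorescence; bidirectional fit versus DMSO.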

[3] = APR_HepG2_MitoMembPot_72hr: Apredica 72-hour HepG2 Assay for Mitochondrial Membrane Potential (AID 2282917); settings: imaging, actives raise or lower the signal
Summary of the method: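 HepG2 cells exposed 72 h to compounds at 0.39–200 uM (0.5% v/v DMSO, duplicates); MitoTracker Red CMXRos 250 nM loaded 30 min before 3.7% formaldehyde fixation, imaged by HCS fluorescence. Bidirectional fit versus DMSO.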

[4] = APR_HepG2_MitoticArrest_72hr: Apredica 72-hour HepG2 Assay for Mitotic Arrest (AID 2282918); settings: high-content imaging, actives raise or lower the signal
Summary of the method: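 High-content imaging of fixed human HepG2 cells after 72 h compound exposure (0.39–200 uM, duplicates, 0.5% DMSO); mitotic arrest scored from phospho-histone H3 and nuclear Hoechst staining relative to DMSO.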

[5] = APR_HepG2_MicrotubuleCSK_72hr: Apredica 72-hour HepG2 Assay for Microtubule CSK Stabilty (AID 2282919); settings: HepG2 microtubule cytoskeleton, high-content imaging, actives raise or lower the signal
Summary of the method: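 HepG2 human liver cells were dosed for 72 h at ten concentrations from 0.39 to 200 uM in duplicate (0.5% v/v DMSO final). Fixed, permeabilized cells were immunostained for alpha-tubulin (Cy5) with a Hoechst counterstain and imaged at 20x.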

[6] = APR_HepG2_P-H2AX_24hr: Apredica 24-hour HepG2 Assay for H2AX Phosphorylation (AID 2282920); settings: high-content imaging, actives raise or lower the signal
Summary of the method: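 High-content imaging of phospho-histone H2A.x immunofluorescence, nuclei counterstained with Hoechst 33342, in fixed HepG2 cells. Compounds ran 0.39–200 uM in duplicate for 24 h, final DMSO 0.5%. Signal change fitted both directions against DMSO.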

[7] = APR_HepG2_StressKinase_72hr: Apredica 72-hour HepG2 Assay for Stress Kinase (AID 2282921); settings: HepG2 stress kinase (phospho-c-Jun) imaging, actives raise or lower the signal
Summary of the method: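 Cells were exposed for 72 h to ten concentrations (0.39–200 uM, duplicate) at 0.5% v/v DMSO final, then fixed with 3.7% formaldehyde, permeabilized and immunostained for phospho-c-Jun (Cy3 secondary) with Hoechst nuclear counterstain.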

[8] = APR_HepG2_StressKinase_24hr: Apredica 24-hour HepG2 Assay for Stress Kinase (AID 2282922); settings: HepG2 stress kinase (phospho-c-Jun) imaging, actives raise or lower the signal
Summary of the method: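 HepG2 cells exposed 24 hr to compound at 0.39–200 uM (10 concentrations, duplicate), 0.5% v/v DMSO final. Fixed in 3.7% formaldehyde, permeabilized with Triton X-100, immunolabeled for phospho-c-Jun with Hoechst 33342; HCS fluorescence imaging, bidirectional fit versus DMSO.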

[9] = APR_HepG2_p53Act_72hr: Apredica 72-hour HepG2 Assay for p53 Activation (AID 2282923); settings: high-content imaging, actives raise or lower the signal;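 note: average cellular p53 protein immunofluorescence intensity in HepG2 cells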
Summary of the method: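 Cells were dosed for 72 hr with compounds at 0.39–200 uM in duplicate (final DMSO 0.5% v/v), then fixed in 3.7% formaldehyde, permeabilized with Triton X-100 and immunostained for p53 (Cy5) with Hoechst 33342 nuclear counterstain.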

[10] = APR_HepG2_MitoMass_72hr: Apredica 72-hour HepG2 Assay for Mitochondrial Mass (AID 2282924); settings: high-content imaging, actives raise or lower the signal;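 note: MitoTracker Red CMXRos stain intensity per cell imaged as mitochondrial mass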
Summary of the method: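 HepG2 cells were exposed for 72 hr to compounds at 0.39–200 uM (ten concentrations, duplicate, 0.5% v/v DMSO final). Live cells were stained with 250 nM MitoTracker Red CMXRos for 30 min, then fixed in 3.7% formaldehyde and imaged by HCS fluorescence.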

[11] = APR_HepG2_NuclearSize_72hr: Apredica 72-hour HepG2 Assay for Nuclear Size (AID 2282925); settings: high-content imaging, actives raise or lower the signal
Summary of the method: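 HepG2 cells were exposed to compounds at ten concentrations from 0.39 to 200 uM (duplicate, 0.5% DMSO final) for 72 hr. After fixation in 3.7% formaldehyde, nuclei were stained with Hoechst 33342 (2 ug/mL) and imaged at 20x.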

[12] = ATG_CRE_CIS: Attagene CIS-FACTORIAL HepG2 Assay for human cAMP Responsive Element (CRE) binding protein 3 (AID 2282926); settings: HepG2 CRE cis-reporter, Attagene multiplexed mRNA; actives raise or lower the signal
Summary of the method: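 Multiplexed transcription-unit reporters transfected into HepG2; 24 h dosing; RT-PCR/capillary electrophoresis fluorescence read-out; bidirectional fit vs DMSO.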

[13] = molecular target: CCAAT/enhancer-binding protein beta (Homo sapiens) (UniProt P17676); test: ATG_C_EBP_CIS: Attagene CIS-FACTORIAL HepG2 Assay for human CCAAT/Enhancer Binding Protein (C/EBP) beta (AID 2282927); settings: HepG2 Attagene cis-factorial transcription factor reporter; actives raise or lower the signal
Summary of the method: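 RT-PCR/capillary electrophoresis fluorescence of reporter mRNA, 24 h post-dose, in HepG2 cells carrying transfected cis-promoter reporter units. Bidirectional curve fitting against DMSO baseline captures gain or loss of signal.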

[14] = ATG_CMV_CIS: Attagene CIS-FACTORIAL HepG2 Assay for human CMV (Internal Marker) (AID 2282928); settings: HepG2 CMV promoter reporter, transcription factor profiling; actives raise or lower the signal;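 note: endpoint acts as a background internal control marker rather than a target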
Summary of the method: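 HepG2 cells transiently transfected with multiple cis-regulated reporter units; 24 h compound exposure. Reporter mRNA quantified by RT-PCR, 6-FAM primer-extension labeling, HpaI digestion and capillary electrophoresis; bidirectional fitting against DMSO baseline.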

[15] = ATG_DR4_LXR_CIS: Attagene CIS-FACTORIAL HepG2 Assay for human Liver X Receptor (LXR), DR4 submotif (AID 2282929); settings: HepG2 Attagene DR4 cis-reporter, mRNA transcription; actives raise or lower the signal
Summary of the method: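 HepG2 cells were transiently transfected with multiple cis-regulated reporter units and dosed for 24 hours. The DR4 reporter mRNA was quantified by RT-PCR, 6-FAM labelling and capillary electrophoresis. Bidirectional fits used DMSO as baseline.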

[16] = molecular target: Aryl hydrocarbon receptor (Homo sapiens) (UniProt P35869); test: ATG_Ahr_CIS: Attagene CIS-FACTORIAL HepG2 Assay for human Aryl Hydrocarbon Receptor (Ahr) (AID 2282930); settings: HepG2 AhR cis-factorial reporter transcription; actives raise or lower the signal
Summary of the method: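 HepG2 cells transiently transfected with cis-element-driven multiplexed reporter transcription units; endogenous transcription factor activity measured as reporter mRNA 24 h after dosing. RT-PCR, 6-FAM labelling, HpaI digestion, capillary electrophoresis; bidirectional fitting versus DMSO baseline.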

[17] = ATG_AP_1_CIS: Attagene CIS-FACTORIAL HepG2 Assay for human Activator Protein 1 (AP-1) (AID 2282931); settings: HepG2 Attagene cis-factorial AP-1 reporter mRNA; actives raise or lower the signal
Summary of the method: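 HepG2 cells transiently transfected with cis-element-driven reporter transcription units, dosed for 24 hours. Reporter mRNA measured by RT-PCR, 6-FAM labelling, HpaI digestion and capillary electrophoresis. Bidirectional fitting against DMSO baseline.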

[18] = ATG_AP_2_CIS: Attagene CIS-FACTORIAL HepG2 Assay for human Activator Protein 2 (AP-2) (AID 2282932); settings: HepG2 AP-2 cis-reporter, Attagene transcription factor profiling; actives raise or lower the signal
Summary of the method: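 HepG2 cells were transiently transfected with multiple cis-promoter reporter transcription units and dosed for 24 h. Reporter mRNA was measured by RT-PCR with capillary electrophoresis fluorescence; bidirectional fits relative to DMSO baseline.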

[19] = ATG_BRE_CIS: Attagene CIS-FACTORIAL HepG2 Assay for human Bone Morphogenetic Protein (BMP) Response Element (BRE) (AID 2282933); settings: HepG2 BMP response element reporter, Attagene transcription factor profiling; actives raise or lower the signal
Summary of the method: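 Endogenous transcription factor activity at a BMP response element was monitored in transfected HepG2 cells 24 h after dosing. Fluorescent RT-PCR products were resolved by capillary electrophoresis, and activity was fitted in both directions versus DMSO.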

[20] = molecular target: Retinoic acid receptor alpha (Homo sapiens) (UniProt P10276); test: ATG_DR5_RAR_CIS: Attagene CIS-FACTORIAL HepG2 Assay for human Retinoic Acid Receptor Alpha (RARE), DR5 submotif (AID 2282934); settings: HepG2 Attagene cis-factorial RARE DR5 reporter, mRNA; actives raise or lower the signal;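 for AC50: reporter responds to endogenous RAR alpha beta and gamma in HepG2 not RARA alone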
Summary of the method: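 HepG2 cells transiently transfected with multiplexed reporter units under cis (DR5 RARE) promoters, so endogenous transcription factor activity is measured. After 24 h compound exposure, reporter mRNA is quantified by RT-PCR with fluorescent labelling and capillary electrophoresis; bidirectional fitting versus DMSO.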

Measured: AC50

Sequence of Retinoic acid receptor alpha (Homo sapiens) (P10276 whole entry, looked up): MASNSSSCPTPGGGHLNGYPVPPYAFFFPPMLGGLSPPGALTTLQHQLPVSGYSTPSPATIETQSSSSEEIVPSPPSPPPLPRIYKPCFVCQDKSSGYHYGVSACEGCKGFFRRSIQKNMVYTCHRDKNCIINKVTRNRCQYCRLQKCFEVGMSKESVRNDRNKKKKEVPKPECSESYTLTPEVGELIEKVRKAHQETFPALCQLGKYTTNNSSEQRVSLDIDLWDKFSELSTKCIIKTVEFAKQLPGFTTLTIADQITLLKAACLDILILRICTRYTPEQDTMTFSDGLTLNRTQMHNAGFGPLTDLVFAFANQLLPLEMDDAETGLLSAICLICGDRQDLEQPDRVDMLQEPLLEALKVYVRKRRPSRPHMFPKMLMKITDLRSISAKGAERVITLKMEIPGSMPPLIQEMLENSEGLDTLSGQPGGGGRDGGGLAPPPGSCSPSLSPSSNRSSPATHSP
Sequence of CCAAT/enhancer-binding protein beta (Homo sapiens) (P17676 whole entry, looked up): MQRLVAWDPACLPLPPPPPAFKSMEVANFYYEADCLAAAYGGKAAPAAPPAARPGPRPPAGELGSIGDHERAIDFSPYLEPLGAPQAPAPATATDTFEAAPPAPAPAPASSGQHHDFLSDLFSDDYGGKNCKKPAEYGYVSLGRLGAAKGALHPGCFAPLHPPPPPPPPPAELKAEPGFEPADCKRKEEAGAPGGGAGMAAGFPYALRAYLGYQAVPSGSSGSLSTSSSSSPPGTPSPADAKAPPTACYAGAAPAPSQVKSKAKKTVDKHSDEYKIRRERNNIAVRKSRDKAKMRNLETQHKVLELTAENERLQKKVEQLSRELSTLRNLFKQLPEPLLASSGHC
Sequence of Aryl hydrocarbon receptor (Homo sapiens) (P35869 whole entry, looked up): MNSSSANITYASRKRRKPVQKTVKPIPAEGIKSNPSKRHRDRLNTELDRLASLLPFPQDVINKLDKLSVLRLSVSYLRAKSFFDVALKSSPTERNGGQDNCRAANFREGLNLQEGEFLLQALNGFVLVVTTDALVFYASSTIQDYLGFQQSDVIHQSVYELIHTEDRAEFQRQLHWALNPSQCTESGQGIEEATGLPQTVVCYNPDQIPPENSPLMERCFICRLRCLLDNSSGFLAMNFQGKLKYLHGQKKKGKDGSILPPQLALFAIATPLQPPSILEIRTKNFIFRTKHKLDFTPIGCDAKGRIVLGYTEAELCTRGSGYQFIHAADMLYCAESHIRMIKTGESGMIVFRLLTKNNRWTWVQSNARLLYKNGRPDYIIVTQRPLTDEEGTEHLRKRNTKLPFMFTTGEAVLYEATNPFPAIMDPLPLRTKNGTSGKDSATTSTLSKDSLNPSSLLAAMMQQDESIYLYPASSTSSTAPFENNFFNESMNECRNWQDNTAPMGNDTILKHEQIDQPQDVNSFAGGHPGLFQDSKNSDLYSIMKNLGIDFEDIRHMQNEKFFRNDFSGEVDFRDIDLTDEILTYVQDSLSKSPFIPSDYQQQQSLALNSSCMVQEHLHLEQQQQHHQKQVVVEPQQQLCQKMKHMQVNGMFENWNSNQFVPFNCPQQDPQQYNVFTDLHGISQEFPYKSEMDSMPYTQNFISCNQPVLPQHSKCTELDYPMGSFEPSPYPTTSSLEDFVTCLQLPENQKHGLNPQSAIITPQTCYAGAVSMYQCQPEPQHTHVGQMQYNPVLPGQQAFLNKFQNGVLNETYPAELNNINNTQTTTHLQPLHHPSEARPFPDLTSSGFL

CC(C)Oc1cc(-n2nc(C(C)(C)C)oc2=O)c(Cl)cc1Cl
active: [1] 58.9 µM | [2] 82.2 µM | [4] 42.6 µM | [5] 52.6 µM | [14] 6.05 µM | [17] 21.8 µM | [19] 50 µM | [20] 0.86 µM
inactive: all other assays above

CN(C)C(=S)SSC(=S)N(C)C
active: [1] 0.153 µM | [2] 0.0895 µM | [4] 19.8 µM | [5] 3.39 µM | [6] 1.78 µM
inactive: all other assays above

CC(C)C1(C)N=C(c2nc3ccccc3cc2C(=O)O)NC1=O (stereo not given)
inactive: all assays above
